BoNT-A LC inh2: BoNT A light chain protease inhibition | multiplex microsphere protease substrate cleavage, flow cytometry | inhibition, % at 10 µM | hit rate 0.17% among 360,000 | AID 588499
BoNT F protease: blocks Botulinum neurotoxin F light chain protease. Multiplex microsphere protease cleavage assay, flow cytometry. inhibition, % at 10 µM. hit rate 0.22% among 360,000; in the data active means inhibition above about 35%, passing the limit was not always enough; inconclusive means no clear call, values can overlap the other calls
Autofluor counter: counter-screen for toxin protease inhibitors: compound fluorescence | compound autofluorescence counterscreen, microsphere flow cytometry; stronger effect = higher value | fluorescence intensity (no concentration beside the values) | hit rate 3.1% among 360,000; in the data active means fluorescence intensity above about 16000; inconclusive means no clear call, values can overlap the other calls
GDH-TPI inh: inhibits GDH-TPI coupling enzymes, artifact for Mtb FBA screen. hit rate 1.2% among 360,000. AID 588335. GDH-TPI coupled enzyme counterscreen, NADH absorbance. inhibition, % at 4.8 µM; in the data active means inhibition above about 30%
Mtb FBA inh: Mtb fructose-bisphosphate aldolase inhibition | hit rate 2.3% among 360,000 | purified M. tuberculosis FBA, fluorescence read-out | inhibition, % at 1 µM | AID 588726 | P9WQA3; in the data active means inhibition above about 27%
Target sequence (P9WQA3 whole entry, looked up): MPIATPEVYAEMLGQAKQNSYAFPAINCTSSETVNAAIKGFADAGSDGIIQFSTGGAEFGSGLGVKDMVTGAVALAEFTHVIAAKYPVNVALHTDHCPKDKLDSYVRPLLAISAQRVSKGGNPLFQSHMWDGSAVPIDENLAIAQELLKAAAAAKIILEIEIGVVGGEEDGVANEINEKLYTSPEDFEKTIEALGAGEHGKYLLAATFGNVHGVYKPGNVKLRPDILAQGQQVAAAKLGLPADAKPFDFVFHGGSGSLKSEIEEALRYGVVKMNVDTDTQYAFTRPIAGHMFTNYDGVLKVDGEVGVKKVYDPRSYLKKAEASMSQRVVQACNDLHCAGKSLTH
Anthrax LF prot: anthrax lethal factor protease inhibition | inhibition, % at 10 µM | multiplex microsphere protease cleavage assay, LF | P15917 | hit rate 0.12% among 360,000
Each line names hits and unclear results; the compound was inactive in the other large screens. In the library only some 6.6% were active in any assay of this set; here they are far more common. Unless noted, no stated cut-off is given here; in the data, active means inhibition above about 30%; inconclusive means no clear call, values can overlap the other calls; inactive means below that.

Cc1nnc(SCC(=O)NC(C)(C)C)n1NCc1ccc(Cl)cc1	none
C=CCOc1ccc(C2OC34CCCCC3C(C#N)(C#N)C2(C#N)C(=N)O4)cc1 (stereo unspecified)	Mtb FBA inh 57.9
N#CCCn1cc(C(=O)CN2C(=O)C(=O)N(C3CCCC3)C2=O)c2ccccc21	none
CCCNC(=O)c1c(N)n(Cc2ccc3c(c2)OCO3)c2nc3ccccc3nc12	Autofluor counter 23041
Cc1ccc(Nc2nc(C(=O)NCc3ccco3)cs2)cc1	Autofluor counter 21266
O=c1[nH]c(/C=C/c2cccc3ccccc23)nc2ccccc12	none
CCOC(=O)c1c(NC(=O)Cn2cnc3scc(-c4ccc(C)cc4)c3c2=O)sc(C)c1C	none
N#Cc1c(SCC(=O)OCc2ccccc2)nsc1SCC(=O)OCc1ccccc1	none
O=C(NC1=NCCS1)c1ccc(-c2ccc(Cl)cc2)o1	GDH-TPI inh 55.2, Mtb FBA inh 136.3
COCCNC(=O)CSc1nc(-c2ccccc2)c(-c2ccccc2)o1	none
O=[N+]([O-])c1ccc(C[n+]2cccc3ccccc32)cc1	none
O=c1cc(-c2ccc(O)cc2)oc2c1ccc1ccccc12	none
Cn1c2c(c(=O)n(C)c1=O)C(c1ccc(Br)cc1)C(C#N)=C(N)N2 (stereo unspecified)	none
O=C(COc1ccccc1[N+](=O)[O-])N/N=C/C=C/c1ccco1	GDH-TPI inh 49
CC1CCC(NC(=O)c2cccc(S(=O)(=O)N3CCOCC3)c2)CC1 (stereo unspecified)	none
O=C1c2cccc3cccc(c23)C(=O)N1CC1CCN(CC(O)COc2ccc3ccccc3c2)CC1 (stereo unspecified)	GDH-TPI inh 42
C/C(=N\NC(=S)Nc1c(C)cccc1C)c1cc2ccccc2o1	none
NNC(=O)c1nc(-c2ccccc2)n2c1CCCCC2	BoNT-A LC inh2 inconclusive, Autofluor counter 20671
Cc1ccc(C2=N/C(=C\N3CCCCC3)C(=O)O2)cc1	GDH-TPI inh 62
NC(=S)N/N=C/c1ccc(C(F)(F)F)cc1	none
NC(=O)C(C(=O)/C=C/c1ccc(Cl)cc1)=C1SCCS1	GDH-TPI inh 44
O=C(Nc1cc(C(F)(F)F)ccc1N1CCCC1)C1CC(=O)N(Cc2ccccc2)C1 (stereo unspecified)	none
COC(=O)[C@H](CCSC)NC(=O)NCc1ccccc1F	Autofluor counter 22106
CC12CCC(C(=O)Nc3c(Cl)cccc3Cl)(C(Br)C1=O)C2(C)C (stereo unspecified)	none
CCc1nc2cc([N+](=O)[O-])c([N+](=O)[O-])cc2[nH]1	none
CCN1CCN(C(=O)c2cc3c(=O)n4ccccc4nc3s2)CC1	Mtb FBA inh 192
CCOc1cc(C(=O)OCC(=O)c2c(N)n(C)c(=O)n(C)c2=O)cc(OCC)c1OCC	Autofluor counter 22161
O=C(NCc1ccco1)/C(=C/C=C\c1ccccc1)NC(=O)c1ccc(Br)o1	GDH-TPI inh 35.1
Cc1cc(C)cc(NC(=O)C2CCCN2C(=O)Oc2ccccc2)c1 (stereo unspecified)	none
CN1CC(c2ccccc2Cl)C2(COc3ccccc3C2=O)C12C(=O)Nc1ccccc12 (stereo unspecified)	Autofluor counter 20126
O=C(c1ccco1)N(Cc1cc2ccccc2[nH]c1=O)C1CCCCC1	none
CCc1ccc(/C=C2\CN(CC)Cc3c2nc2ccccc2c3C(=O)O)cc1	Autofluor counter 27805, GDH-TPI inh 44
Cc1ccc(C)c(NC(=O)C2CCCN(S(=O)(=O)c3c(C)noc3/C=C/N(C)C)C2)c1 (stereo unspecified)	GDH-TPI inh 38.5
CCc1nc(SCC(=O)c2ccc3c(c2)OCCO3)c2ccccc2n1	Autofluor counter 22675
COC(=O)[C@@H](NS(=O)(=O)c1cc(Br)ccc1Br)C(C)C	none
O=C(NNc1nc2cc3c(cc2s1)OCO3)c1ccc(F)cc1	none
CN1C(=O)N(C)C(=O)C2(Cc3c(ccc4ccccc34)N(C)C2)C1=O	none
COCCNS(=O)(=O)c1ccc2c(c1)C(=O)c1cc(S(=O)(=O)NCCOC)ccc1-2	Autofluor counter 16158
Cc1ccc(NC(=O)C2CCCN2C(=O)OC(C)(C)C)cc1C (stereo unspecified)	none
N/C(=N\OC(=O)c1cccc2ccccc12)c1cccc([N+](=O)[O-])c1	Autofluor counter 16600
Cc1ccc(NC(=S)NNC(=O)c2cccc([N+](=O)[O-])c2)cc1Cl	BoNT-A LC inh2 inconclusive, BoNT F protease inconclusive
CCC(CC)NCc1ccc(OC)cc1OC	Autofluor counter 22992
CC(C)/C=N/Nc1nc2c(c(=O)n(C)c(=O)n2C)n1C	BoNT-A LC inh2 inconclusive, BoNT F protease inconclusive
Cc1c(-c2ccccc2)c(=O)oc2cc(O)ccc12	Mtb FBA inh active
Cc1ccc2[nH]c(C)c(/C=C/c3cc[n+](C)cc3)c2c1	none
CC(=O)Nc1ccc(S(=O)(=O)N2CCCC2)cc1	none
CCOC(=O)N1CCN(c2nc3ccc(C)cc3n3cnnc23)CC1	none
CCCn1c(=N)c(S(=O)(=O)c2ccccc2)cc2c(=O)n3cccc(C)c3nc21	none
CCn1c(SCC(=O)Nc2cccc(OC)c2)nnc1-c1ccc(Cl)cc1	BoNT-A LC inh2 inconclusive, Autofluor counter 21821
Cc1ccc(/C=C2\C(=N)N3N=C(CC(=O)N4CCOCC4)SC3=NC2=O)o1	GDH-TPI inh 45
COc1ccccc1NS(=O)(=O)c1cc(Cl)ccc1OC	none
Cc1ccc(C)c(N2CCN(C(=O)CCCn3c(=S)[nH]c4cc5c(cc4c3=O)OCO5)CC2)c1	Autofluor counter 17273
CCC(C(=O)NC1CCCC1)N(C(=O)Cn1nnc(-c2ccc(OC)c(OC)c2)n1)C1CCCCC1 (stereo unspecified)	Autofluor counter 16428
O=C(COC(=O)c1ccccc1)NCC1COc2ccccc2O1 (stereo unspecified)	none
Fc1ccc(Cc2nnc(-c3cccs3)o2)cc1	none
Cc1ccc(NC(=O)C2CCCN(S(=O)(=O)c3c(C)noc3/C=C/N(C)C)C2)c(C)c1 (stereo unspecified)	GDH-TPI inh 35.9
COc1cc(C(=O)NCC(=O)N/N=C/c2ccc(-c3cccc([N+](=O)[O-])c3)o2)cc(OC)c1OC	GDH-TPI inh 37.6
CCOC(=O)C1=C(C)Nc2ncnn2C1c1cc(OC)ccc1OC (stereo unspecified)	none
O=C(NCc1ccco1)C1CC(c2ccc(C(F)(F)F)cc2)=NO1 (stereo unspecified)	none
COc1ccc(C(CNC(=O)c2ccc(C)c(S(=O)(=O)N3CCCCC3)c2)N(C)C)cc1OC (stereo unspecified)	none
CCOc1ccc2[nH]c(=O)c(=O)[nH]c2c1	GDH-TPI inh 35
CC(=O)Nc1ccc(S(=O)(=O)N(C)CC(=O)Nc2nc3ccccc3[nH]2)cc1	none
CCc1nc(Nc2ccccc2)c2oc3ccccc3c2n1	BoNT-A LC inh2 inconclusive, Autofluor counter 19756
O=C(CCc1ccccc1)NC(=S)Nc1cc(C(F)(F)F)ccc1N1CCOCC1	Autofluor counter 19113
COc1ccc2cc3cc(C(=O)NCCN4CCc5ccccc5C4)sc3nc2c1	none
COc1ccc(C(OC(=O)c2ccco2)C(=O)NC2CCCCC2)cc1 (stereo unspecified)	none
Cc1cc(=O)oc2cc(OCC(=O)NC3CC(C)(C)NC(C)(C)C3)ccc12	none
Cc1cc(C=O)c(O)cc1O	GDH-TPI inh 52.2
COc1ccc(-c2c(-c3cc(OC)cc(OC)c3)n(C)c3ccc(-c4ccc5[nH]ccc5c4)cc23)cc1	Mtb FBA inh 134
CCCCNC(=O)CCC(=O)Nc1ccc2nc(N3CCC(C)CC3)cc(C)c2c1	Mtb FBA inh 68
Brc1ccc(-c2nc3c4ccccc4ccn3c2Cc2ccccc2)cc1	none
COCc1ccc(-c2ccc3c(c2)c(C#Cc2ccsc2)c(-c2cc(OC)cc(OC)c2)n3C)cc1	GDH-TPI inh 33
CCN(CC(=O)NCc1ccccc1Cl)CC(=O)Nc1c(F)cccc1F	GDH-TPI inh 44
COc1cc(C(=O)CSc2nnc(-c3ccc(O)cc3)n2CC2CCCO2)ccc1NC(C)=O (stereo unspecified)	none
Cc1ccc(/C=N\NC(=O)/C(=C\Nc2nccc(C)n2)NC(=O)c2ccccc2)cc1	GDH-TPI inh 95

Screening results: PubChem, several laboratories
